Measurements: PubChem BioAssay AID1159580 (chemical genetic matrix, 2015)
Where “and” joins values, the source holds several entries; their conditions need not be identical. Identical values can stand only once. Hit rate of the full screen: of about 5,500 compounds, about 2,000 (36%) were called active. About 18% were inconclusive and are not listed. Some of the results follow. Values without a mark were called inactive. Rule as the data show it: active = normalized growth mostly below about 0.91 (no sharp cut-off); inconclusive = no clear call, values can overlap the other calls; inactive = mostly above about 0.92.

Test: chemical genetic growth profiling, strain panel (AID 1159580);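 also: tested at 20 µM; growth read once vehicle control cultures reached saturation at 30 °C; 1 = growth at the plate median or of vehicle wells; lower values mean less growth of the strain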
Conditions: growth OD
[1] = S. cerevisiae deletion strains, locus YDL101C, strain DUN1, hits give low values
[2] = S. cerevisiae deletion strains, locus YHR030C, strain SLT2, hits give low values

Cc1cc(=O)[nH]c(-c2ccccn2)n1
normalized growth (S. cerevisiae deletion strains, locus YAL013W, strain DEP1, hits give low values): 1.01 and 0.994 | normalized growth (S. cerevisiae deletion strains, locus YBR229C, strain ROT2, hits give low values): 1.01 | normalized growth (S. cerevisiae deletion strains, locus YCL061C, strain MRC1, hits give low values): 1 and 0.995 | normalized growth [1]: 0.994 | normalized growth (S. cerevisiae deletion strains, locus YDL134C, strain PPH21, hits give low values): 1.02 | normalized growth (S. cerevisiae deletion strains, locus YDR150W, strain NUM1, hits give low values): 0.912 and 1.02 | normalized growth (S. cerevisiae deletion strains, locus YEL061C, strain CIN8, hits give low values): 0.993 and 1.01 | normalized growth (S. cerevisiae deletion strains, locus YGR078C, strain PAC10, hits give low values): 1 and 1.01 | normalized growth (S. cerevisiae deletion strains, locus YGR229C, strain SMI1, hits give low values): 1.02 | normalized growth [2]: 1.02 and 1.03 | normalized growth (S. cerevisiae deletion strains, locus YHR087W, strain rtc3, hits give low values): 1.01 | normalized growth (S. cerevisiae deletion strains, locus YJR043C, strain POL32, hits give low values): 1.01 | normalized growth (S. cerevisiae deletion strains, locus YJR075W, strain HOC1, hits give low values): 1.04 and 1.01 | normalized growth (S. cerevisiae deletion strains, locus YLR039C, strain RIC1, hits give low values): 0.993 and 1.05 | normalized growth (S. cerevisiae deletion strains, locus YLR058C, strain SHM2 (second series), hits give low values): 1.01 and 1.02 | normalized growth (S. cerevisiae deletion strains, locus YLR085C, strain ARP6, hits give low values): 0.91 and 1.03 | normalized growth (S. cerevisiae deletion strains, locus YLR262C, strain YPT6, hits give low values): 0.993 and 1.02 | normalized growth (S. cerevisiae deletion strains, locus YML094W, strain GIM5, hits give low values): 0.965 and 1.01 | normalized growth (S. cerevisiae deletion strains, locus YMR219W, strain ESC1, hits give low values): 1.01 | normalized growth (S. cerevisiae deletion strains, locus YMR263W, strain SAP30, hits give low values): 0.943 and 0.992 | normalized growth (S. cerevisiae deletion strains, locus YMR307W, strain GAS1, hits give low values): 1.07 | normalized growth (S. cerevisiae deletion strains, locus YNL153C, strain GIM3, hits give low values): 1 and 0.995 | normalized growth (S. cerevisiae deletion strains, locus YNL298W, strain CLA4 (second series), hits give low values): 0.986 and 1.02 | normalized growth (S. cerevisiae deletion strains, locus YNL322C, strain KRE1, hits give low values): 1.01 and 1 | normalized growth (S. cerevisiae deletion strains, locus YNR030W, strain Alg12, hits give low values): 1.02 | normalized growth (S. cerevisiae deletion strains, locus YOL006C, strain TOP1, hits give low values): 1.09 | normalized growth (S. cerevisiae deletion strains, locus YPL055C, strain LGE1, hits give low values): 0.936 and 1 | normalized growth (S. cerevisiae deletion strains, locus YPL241C, strain CIN2, hits give low values): 1.03 | normalized growth (S. cerevisiae deletion strains, locus YPR135W, strain CTF4, hits give low values): 0.997 and 1.01 | normalized growth (S. cerevisiae strains, strain wild type, hits give low values): 1.01

C=CCc1c(CCC)nc(-c2ccccn2)[nH]c1=O
normalized growth (S. cerevisiae deletion strains, locus YAR019C, strain CDC15, hits give low values): 0.931 | normalized growth (S. cerevisiae deletion strains, locus YBL105C, strain PKC1, hits give low values): 0.945 | normalized growth (S. cerevisiae deletion strains, locus YBR135W, strain CKS1, hits give low values): 0.95 | normalized growth (S. cerevisiae deletion strains, locus YBR136W, strain MEC1, hits give low values): 0.933 | normalized growth (S. cerevisiae deletion strains, locus YBR160W, strain CDC28, hits give low values): 0.947 | normalized growth (S. cerevisiae deletion strains, locus YDL017W, strain CDC7, hits give low values): 0.931 | normalized growth (S. cerevisiae deletion strains, locus YDL028C, strain MPS1, hits give low values): 0.931 | normalized growth [1]: 0.945 | normalized growth (S. cerevisiae deletion strains, locus YDL108W, strain KIN28, hits give low values): 0.937 | normalized growth (S. cerevisiae deletion strains, locus YDL132W, strain cdc53, hits give low values): 0.936 | normalized growth (S. cerevisiae deletion strains, locus YDL214C, strain PRR2, hits give low values): 0.893 | normalized growth (S. cerevisiae deletion strains, locus YDR052C, strain DBF4, hits give low values): 0.955 | normalized growth (S. cerevisiae deletion strains, locus YDR054C, strain cdc34, hits give low values): 0.916 | normalized growth (S. cerevisiae deletion strains, locus YDR226W, strain ADK1, hits give low values): 0.94 | normalized growth (S. cerevisiae deletion strains, locus YDR477W, strain SNF1, hits give low values): 0.891 | normalized growth (S. cerevisiae deletion strains, locus YER123W, strain YCK3, hits give low values): 0.772 | normalized growth (S. cerevisiae deletion strains, locus YER133W, strain GLC7, hits give low values): 0.912 | normalized growth (S. cerevisiae deletion strains, locus YFL009W, strain cdc4, hits give low values): 0.928 | normalized growth (S. cerevisiae deletion strains, locus YFL029C, strain CAK1, hits give low values): 0.92 | normalized growth (S. cerevisiae deletion strains, locus YFR003C, strain YPI1, hits give low values): 0.952 | normalized growth (S. cerevisiae deletion strains, locus YFR019W, strain FAB1, hits give low values): 0.939 | normalized growth (S. cerevisiae deletion strains, locus YFR028C, strain CDC14, hits give low values): 0.945 | normalized growth (S. cerevisiae deletion strains, locus YGR040W, strain KSS1, hits give low values): 0.893 | normalized growth (S. cerevisiae deletion strains, locus YGR052W, strain FMP48, hits give low values): 0.904 | normalized growth (S. cerevisiae deletion strains, locus YGR092W, strain DBF2, hits give low values): 0.752 | normalized growth [2]: 0.875 | normalized growth (S. cerevisiae deletion strains, locus YHR079C, strain IRE1, hits give low values): 0.701 | normalized growth (S. cerevisiae deletion strains, locus YHR082C, strain KSP1, hits give low values): 0.883 | normalized growth (S. cerevisiae deletion strains, locus YHR205W, strain SCH9, hits give low values): 0.983 | normalized growth (S. cerevisiae deletion strains, locus YIL147C, strain SLN1, hits give low values): 0.931 | normalized growth (S. cerevisiae deletion strains, locus YJL095W, strain BCK1, hits give low values): 0.784 | normalized growth (S. cerevisiae deletion strains, locus YJL128C, strain PBS2, hits give low values): 0.96 | normalized growth (S. cerevisiae deletion strains, locus YJL157C, strain FAR1, hits give low values): 0.867 | normalized growth (S. cerevisiae deletion strains, locus YJR016C, strain ILV3, hits give low values): 0.94 | normalized growth (S. cerevisiae deletion strains, locus YJR066W, strain TOR1 (second series), hits give low values): 0.767 | normalized growth (S. cerevisiae deletion strains, locus YJR066W, strain TOR1, hits give low values): 0.748 | normalized growth (S. cerevisiae deletion strains, locus YKL048C, strain ELM1, hits give low values): 0.966 | normalized growth (S. cerevisiae deletion strains, locus YKL067W, strain YNK1, hits give low values): 0.902 | normalized growth (S. cerevisiae deletion strains, locus YKL101W, strain HSL1, hits give low values): 0.896 | normalized growth (S. cerevisiae deletion strains, locus YKL193C, strain SDS22, hits give low values): 0.936 | normalized growth (S. cerevisiae deletion strains, locus YKL203C, strain TOR2, hits give low values): 0.926 | normalized growth (S. cerevisiae deletion strains, locus YLR113W, strain HOG1, hits give low values): 0.733 (active) | normalized growth (S. cerevisiae deletion strains, locus YLR133W, strain CKI1, hits give low values): 0.886 | normalized growth (S. cerevisiae deletion strains, locus YLR403W, strain SFP1, hits give low values): 0.892 | normalized growth (S. cerevisiae deletion strains, locus YML070W, strain DAK1, hits give low values): 0.884 | normalized growth (S. cerevisiae deletion strains, locus YMR001C, strain CDC5, hits give low values): 0.937 | normalized growth (S. cerevisiae deletion strains, locus YMR205C, strain PFK2 (second series), hits give low values): 0.901 | normalized growth (S. cerevisiae deletion strains, locus YMR277W, strain FCP1, hits give low values): 0.944 | normalized growth (S. cerevisiae deletion strains, locus YNL006W, strain LST8, hits give low values): 0.943 | normalized growth (S. cerevisiae deletion strains, locus YNL020C, strain ARK1, hits give low values): 0.877 | normalized growth (S. cerevisiae deletion strains, locus YNL161W, strain CBK1, hits give low values): 0.945 | normalized growth (S. cerevisiae deletion strains, locus YNL183C, strain NPR1, hits give low values): 0.825 | normalized growth (S. cerevisiae deletion strains, locus YNL207W, strain RIO2, hits give low values): 0.924 | normalized growth (S. cerevisiae deletion strains, locus YNL222W, strain SSU72, hits give low values): 0.945 | normalized growth (S. cerevisiae deletion strains, locus YNL307C, strain MCK1 (second series), hits give low values): 0.84 | normalized growth (S. cerevisiae deletion strains, locus YOL078W, strain AVO1, hits give low values): 0.933 | normalized growth (S. cerevisiae deletion strains, locus YOL136C, strain PFK27, hits give low values): 0.883 | normalized growth (S. cerevisiae deletion strains, locus YOR061W, strain CKA2, hits give low values): 0.877 | normalized growth (S. cerevisiae deletion strains, locus YOR119C, strain RIO1, hits give low values): 0.905 | normalized growth (S. cerevisiae deletion strains, locus YOR231W, strain MKK1, hits give low values): 0.73 | normalized growth (S. cerevisiae deletion strains, locus YOR329C, strain SCD5, hits give low values): 0.941 | normalized growth (S. cerevisiae deletion strains, locus YPL031C, strain PHO85, hits give low values): 0.891 | normalized growth (S. cerevisiae deletion strains, locus YPL153C, strain RAD53, hits give low values): 0.864 | normalized growth (S. cerevisiae deletion strains, locus YPL204W, strain HRR25, hits give low values): 0.856 | normalized growth (S. cerevisiae deletion strains, locus YPL209C, strain IPL1, hits give low values): 0.94 | normalized growth (S. cerevisiae deletion strains, locus YPL256C, strain CLN2, hits give low values): 0.823 (active) | normalized growth (S. cerevisiae deletion strains, locus YPR025C, strain CCL1, hits give low values): 0.945 | normalized growth (S. cerevisiae deletion strains, locus YPR106W, strain ISR1, hits give low values): 0.944 | normalized growth (S. cerevisiae deletion strains, locus YPR111W, strain DBF20, hits give low values): 0.954 | normalized growth (S. cerevisiae deletion strains, strain NNK1, hits give low values): 0.945 | normalized growth (S. cerevisiae deletion strains, strain TSCII, hits give low values): 0.929
